This is a sample that favours compounds with a hit; in the whole collection about 0.87% have one here.
APE1 inh: qHTS Assay for Inhibitors of the Human Apurinic/apyrimidinic Endonuclease 1 (APE1). recombinant APE1, TAMRA/BHQ-2 abasic DNA cleavage fluorescence. Potency, µM (titrated, usually from 65.8 µM), without a hit: top-dose activity change, negative = inhibition, usual class: inhibitors. DNA repair nuclease/redox regulator APEX1 (Homo sapiens), P27695. 350,000 compounds, 0.35% hits;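 also: plate controls were vehicle for no effect and reference inhibitor for full effect; nearly all actives have a fitted effect of over 55% in size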
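0.75 nM APE1 + cpd, 15 min RT; start w/ 50 nM TAMRA/BHQ-2 THF-abasic dsDNA; kinetic fluor 525/598 nm ×3 reads @60 s; Δ(read3−read1); normalized to DMSO and NSC13755 control wells.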
RECQ1 inh: qHTS Assay for Inhibitors of RecQ-Like Dna Helicase 1 (RECQ1) | 240,000 compounds, 0.54% hits | ATP-dependent DNA helicase Q1 (Homo sapiens), P46063 | AID 2549, 2010 | Potency, µM (doses to about 57.3 µM), without a hit: at the highest dose activity, negative = inhibition, usual class: inhibitors | RECQ1 DNA unwinding, red fluorescence kinetic read;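 also: plate controls were vehicle for no effect and no enzyme for full effect; nearly all actives have a fitted effect of over 30% in size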
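50 nM RECQ1T1 preincubated 15 min with compound in Tris pH 8.0 buffer with MgCl2, DTT, Tween-20 and 2.5 ug/ml poly(dI-dC); started with 200 nM TAMRA/BHQ-2 forked duplex and 2 mM ATP. Unwinding read as fluorescence (525/598 nm), two reads 2 h apart.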
BLM inh-1: qHTS Assay for Inhibitors of Bloom's syndrome helicase (BLM); recombinant BLM DNA unwinding, fluorescence dequenching; RecQ-like DNA helicase BLM (Homo sapiens), P54132; 350,000 compounds, 0.2% hits; Potency, µM (highest dose often 56.1 µM), without a hit: at the highest dose activity change, negative = inhibition, usual class: inhibitors;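 also: plate controls were vehicle for no effect and no enzyme for full effect; nearly all actives have a fitted effect of over 35% in size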
Target sequence (P54132 whole entry, looked up): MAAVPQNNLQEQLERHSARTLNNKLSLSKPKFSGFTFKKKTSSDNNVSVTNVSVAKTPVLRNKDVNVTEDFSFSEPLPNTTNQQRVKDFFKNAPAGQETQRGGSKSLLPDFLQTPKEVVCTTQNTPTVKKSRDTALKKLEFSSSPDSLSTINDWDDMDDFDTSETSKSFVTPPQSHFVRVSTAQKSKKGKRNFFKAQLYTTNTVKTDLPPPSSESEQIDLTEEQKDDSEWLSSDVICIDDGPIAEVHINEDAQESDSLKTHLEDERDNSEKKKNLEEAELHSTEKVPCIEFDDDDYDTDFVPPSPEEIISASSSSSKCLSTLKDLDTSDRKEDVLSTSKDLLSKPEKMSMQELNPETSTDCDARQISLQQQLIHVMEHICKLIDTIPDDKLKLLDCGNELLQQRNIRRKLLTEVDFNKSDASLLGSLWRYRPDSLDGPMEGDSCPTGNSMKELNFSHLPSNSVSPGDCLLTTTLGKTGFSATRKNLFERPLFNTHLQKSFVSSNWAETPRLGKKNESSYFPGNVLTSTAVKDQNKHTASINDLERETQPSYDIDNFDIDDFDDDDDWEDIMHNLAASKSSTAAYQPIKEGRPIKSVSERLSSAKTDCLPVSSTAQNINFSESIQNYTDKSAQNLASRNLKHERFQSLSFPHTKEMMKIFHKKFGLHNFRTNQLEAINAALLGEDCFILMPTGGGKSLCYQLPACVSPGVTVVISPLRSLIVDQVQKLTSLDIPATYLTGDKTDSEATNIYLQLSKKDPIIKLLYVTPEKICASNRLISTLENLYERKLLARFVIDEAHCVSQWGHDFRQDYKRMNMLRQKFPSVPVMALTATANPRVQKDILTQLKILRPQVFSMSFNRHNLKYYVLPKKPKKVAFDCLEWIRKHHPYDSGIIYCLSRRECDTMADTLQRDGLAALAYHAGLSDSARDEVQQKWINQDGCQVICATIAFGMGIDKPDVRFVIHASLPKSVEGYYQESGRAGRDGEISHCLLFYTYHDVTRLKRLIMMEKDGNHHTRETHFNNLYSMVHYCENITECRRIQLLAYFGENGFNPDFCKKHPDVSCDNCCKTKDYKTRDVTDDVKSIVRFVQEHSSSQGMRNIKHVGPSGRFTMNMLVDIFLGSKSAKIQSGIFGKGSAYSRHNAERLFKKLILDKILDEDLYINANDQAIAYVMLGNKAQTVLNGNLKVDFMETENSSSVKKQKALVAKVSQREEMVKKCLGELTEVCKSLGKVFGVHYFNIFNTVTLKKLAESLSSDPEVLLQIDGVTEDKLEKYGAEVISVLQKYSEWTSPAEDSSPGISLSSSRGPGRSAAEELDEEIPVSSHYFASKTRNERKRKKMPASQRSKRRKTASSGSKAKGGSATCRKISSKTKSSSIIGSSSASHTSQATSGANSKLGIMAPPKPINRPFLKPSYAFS
RGS4 inh: Inhibitors of Regulator of G Protein Signaling (RGS) 4: qHTS; Regulator of G-protein signaling 4 (Homo sapiens), P49798; Transcreener GDP fluorescence polarization, RGS4-accelerated GTP hydrolysis; Potency, µM (doses to about 114 µM), inactives show at the top dose activity change, negative = inhibition, hits mostly inhibitors; 390,000 compounds, 0.039% hits; AID 504845, 2011; also: nearly all actives have a fitted effect of over 75% in size
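MLSMR compounds (23 nl, pin-transferred) preincubated 10 min at room temperature with a 500nM (2x) first reagent, then RGS4 at 900nM (2x) plus Transcreener GDP mix added; fluorescence polarization (620/688 nm) read before and after 90 min at 30 °C.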
TDP1 inh: qHTS Assay for Inhibitors of Tyrosyl-DNA Phosphodiesterase (TDP1); 350,000 compounds, 0.28% hits; recombinant TDP1, AlphaScreen DNA substrate cleavage; Tyrosyl-DNA phosphodiesterase 1 (Homo sapiens), Q9NUW8; Potency, µM (series often up to 130 µM), for inactives: top-dose activity change, negative = inhibition, hits mostly inhibitors; also: nearly all actives have a fitted effect of over 40% in size
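Compounds were preincubated with Tdp1 (1 nM final) for 15 min at room temperature before substrate (15 nM final) started a 5 min reaction; beads (10 ug/ml final) were then added for 10 min before AlphaScreen detection.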
KAT2A inh: qHTS Assay for Inhibitors of GCN5L2; GCN5L2 HAT assay, ThioGlo1 CoA-SH fluorescence; Potency, µM (series often up to 58.9 µM), without a hit: at the highest dose activity change, negative = inhibition, actives largely listed as inhibitors; 390,000 compounds, 0.21% hits
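Preincubate 20nM GCN5L2 with compound 15 min, RT → add 50uM ThioGlo1 + 75uM H3(1-25) + 70uM acetyl-CoA → read fluorescence 0 and 20 min. Primary qHTS; fluorescent artifacts likely.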
BLM inh-2: qHTS Confirmation Assay for Inhibitors of Bloom's syndrome helicase (BLM) | 220 compounds, 40% hits | BLM DNA unwinding, fluorescence quenching, biochemical | shares compounds with BLM inh-1 | Potency, µM, for the others: max response, negative = inhibition, most hits filed as inhibitors;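 also: strand separation dequenches TAMRA so unwinding raises red fluorescence; series mostly up to about 69 µM; nearly all actives have a fitted effect of over 45% in size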
Numbers without * were called inactive; [ ] = remark or other dose. Calls follow the shape of the dose curve; as a rule, active = well fitted curve in the direction sought with a large enough effect; inconclusive = small, poorly fitted or top-dose-only effect, or another doubt; inactive = no such curve, though single readings can be large; an effect the other way counts as inactive or inconclusive. Unless noted, % is scaled to controls: 0 for no effect and ±100 for the full control effect; potency is read from the fitted curve at half-maximal effect.

For Cc1nc(-c2ccc(C(=O)Nc3cc(S(N)(=O)=O)ccc3C)cc2)cs1 the results were APE1 inh 28.8%, BLM inh-1 7.08µM*, RGS4 inh -3.1%, TDP1 inh -5.7%, KAT2A inh -3.1% and BLM inh-2 6.46µM*.
COC(=O)c1ccc(CSc2nc3scc(-c4cccs4)c3c(=O)[nH]2)o1 was read as APE1 inh -7.8%, RECQ1 inh -26.2%, BLM inh-1 25.1µM*, RGS4 inh -52.7%, TDP1 inh 2.1%, KAT2A inh -18.9% and BLM inh-2 inconclusive.
CN(C)c1ccc(-c2nc(NCc3cccnc3)c3ccccc3n2)cc1 was read as APE1 inh -1.6%, RECQ1 inh inconclusive, BLM inh-1 15.8µM*, TDP1 inh 4.9%[56.1 µM], KAT2A inh -16.7% and BLM inh-2 22.9µM*.
`O=C(COC(=O)C1CC(=O)N(Cc2ccco2)C1)c1ccc(OC(=O)c2ccco2)cc1` (stereo not drawn) gave APE1 inh -0.6%, RECQ1 inh -0.8%, BLM inh-1 15.8µM*, RGS4 inh inconclusive, TDP1 inh 0.0%, KAT2A inh inconclusive and BLM inh-2 inconclusive.
Screening O=C1C=C(NCCN2CCOCC2)C(=O)c2cnccc21 returned APE1 inh 1.4%, RECQ1 inh -0.5%, BLM inh-1 25.1µM*, TDP1 inh 2.6%, KAT2A inh -1.8% and BLM inh-2 inconclusive.
CCCCCCCCCCCCCCCCCC(=O)NCC(COP(=O)([O-])OCC[N+](C)(C)C)OCC (stereo not drawn) was read as APE1 inh -5.5%, RECQ1 inh inactive, RGS4 inh inconclusive, TDP1 inh 4.8% and KAT2A inh inconclusive.
Cc1ccc2nc(/C(C#N)=C/c3ccc(-c4cccc([N+](=O)[O-])c4)o3)[nH]c2c1 was read as APE1 inh 5.5%, RECQ1 inh -9.1%, BLM inh-1 22.4µM*, RGS4 inh inconclusive, TDP1 inh 2.7%, KAT2A inh -19.1% and BLM inh-2 12.9µM*.
Nc1ccc2nc3c(=O)n(CCc4ccccc4)c(=O)[nH]c3nc2c1 was read as APE1 inh -10.7%, RECQ1 inh -1.2%, BLM inh-1 -13.8%, RGS4 inh -48.4%, TDP1 inh -1.3% and KAT2A inh -25.4%.
For CCCC(=O)Nc1cccc(-c2cn3cccnc3n2)c1 the results were APE1 inh -1.8%, RECQ1 inh -1.3%, BLM inh-1 1.1%, RGS4 inh 15.0%, TDP1 inh -2.6% and KAT2A inh -15.4%.
Screening CC(Cl)C(=O)NN=C(c1ccccc1)c1ccccc1 (stereo not drawn) returned APE1 inh 19.8%, RECQ1 inh inactive, BLM inh-1 -4.8%, RGS4 inh 9.9%, TDP1 inh -2.7% and KAT2A inh 1.2%.
Screening CCCCn1c(=O)[nH]c2nc3cc(N)ccc3nc2c1=O returned APE1 inh 13.2%, RECQ1 inh -8.5%, BLM inh-1 5.62µM*, RGS4 inh inconclusive, TDP1 inh 7.9%, KAT2A inh -18.7% and BLM inh-2 inconclusive.
Screening O=c1oc(-c2ccccc2)nc2sc3c(c12)CCC3 returned APE1 inh 1.2%, RECQ1 inh 2.4%, BLM inh-1 14.1µM*, RGS4 inh -11.2%, KAT2A inh inconclusive and BLM inh-2 inconclusive.
For CCCc1cc(=O)n(-c2nc3ccccc3s2)[nH]1 the results were APE1 inh -2.7%, RECQ1 inh -8.2%, BLM inh-1 -6.3%, RGS4 inh -12.4%[56.9 µM] and KAT2A inh -4.5%.
Screening Cc1c(P(=S)(c2ccccc2)c2ccccc2)[n+]2ccccc2n1CCCc1ccccc1 returned TDP1 inh 2.0%.
`CC1=NN(c2ccccc2)C(=O)/C1=C/c1c(O)n(-c2ccc(F)c(Cl)c2)[nH]c1=O` gave APE1 inh -5.0%, RECQ1 inh -5.5%, BLM inh-1 17.8µM*, RGS4 inh -2.3%, TDP1 inh 9.4%, KAT2A inh inconclusive and BLM inh-2 36.3µM*.
For CCCCC/C=C\C/C=C\C/C=C\C/C=C\CCCCCC(=O)O the results were APE1 inh -7.5%, RECQ1 inh 10.5%, BLM inh-1 -1.1%, RGS4 inh 460.0%[56.9 µM], TDP1 inh 7.3% and KAT2A inh -7.0%.
Screening COc1ccccc1-n1cnc2c(c1=O)c1nc3ccccc3nc1n2-c1ccc(C)cc1 returned APE1 inh 4.5%, RECQ1 inh -4.6%, BLM inh-1 10µM*, RGS4 inh -25.2%, TDP1 inh 2.7%, KAT2A inh inconclusive and BLM inh-2 -0.9%.
Screening O=C(Nc1nc(-c2ccccc2)cs1)c1cccnc1 returned APE1 inh 2.0%, RECQ1 inh -1.7%, BLM inh-1 -2.5%, RGS4 inh -20.8%, TDP1 inh 4.9% and KAT2A inh -3.9%.
For O=C1CCc2cc(S(=O)(=O)Nc3cccc(B(O)O)c3)ccc2N1 the results were TDP1 inh 0.4%.
For CCCC[C@H](NC(=O)[C@@H]1CCCN1C(=O)[C@H]1CCCN1C(=O)[C@H](Cc1ccccc1)NC(=O)[C@@H](Cc1c[nH]c2ccccc12)NC(=O)[C@H](C)NC(=O)[C@H](CCCN=C(N)N)NC(=O)OC(C)(C)C)C(N)=O the results were APE1 inh 12.3%, RECQ1 inh 9.1%, BLM inh-1 1.3%, TDP1 inh 5.6% and KAT2A inh 5.4%.

Screens from PubChem BioAssay.
